# In PubChem BioAssay:
# Calls of active or inactive are those of the source.
# Key:
# [1] = test system: Human papillomavirus type 1a protein E7 (residues 44-93); assay: HPV1a E7 fragment binders on microarrays, primary screen, biochemical, small-molecule microarray, residues 44-93, 635 nm fluorescence (AID 1108); details: small-molecule microarray binding, fluorescence 635 nm; higher = more signal;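 note: E7 fragment applied at 1 µg/mL in TBST for 1 h at 4 C; score combines spot fluorescence with its signal to noise ratio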
# [2] = modulators of HCV replicon luciferase signal, primary screen, HCV replication inhibitor project, Huh7 cells, luciferase reporter (AID 1109); details: 48 h, higher = more signal;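 note: huh7 hepatoma cells harbouring a luciferase neomycin HCV replicon reporter; luciferase luminescence as measure of HCV replicon replication; test concentration not given here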
# [3] = target: Left-right determination factor 2 (Homo sapiens) (UniProt O00292); assay: LEFTY2 binders on small-molecule microarrays, primary screen, biochemical, small-molecule microarray, 635 nm fluorescence scan (AID 1110); details: LEFTY2 binding, higher = more signal
# Left-right determination factor 2 (Homo sapiens), sequence (O00292 whole entry, looked up): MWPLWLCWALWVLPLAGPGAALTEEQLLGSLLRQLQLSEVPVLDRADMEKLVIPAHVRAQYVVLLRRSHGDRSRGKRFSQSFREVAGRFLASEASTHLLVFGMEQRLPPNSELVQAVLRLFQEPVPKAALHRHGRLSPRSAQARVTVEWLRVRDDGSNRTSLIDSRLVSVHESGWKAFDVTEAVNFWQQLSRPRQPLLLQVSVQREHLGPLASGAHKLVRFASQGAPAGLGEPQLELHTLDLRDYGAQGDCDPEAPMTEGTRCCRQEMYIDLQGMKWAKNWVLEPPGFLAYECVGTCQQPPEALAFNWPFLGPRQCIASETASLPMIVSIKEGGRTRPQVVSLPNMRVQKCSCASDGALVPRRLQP
# [4] = target: Calmodulin-1 (Homo sapiens) (UniProt P0DP23); assay: CALM1 binders on microarrays, EGTA buffer, profiling panel, biochemical, small-molecule microarray, Cy5-labelled CALM1 (AID 1111); details: Cy5-CALM1 binding fluorescence, higher = more signal;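 note: labelled calmodulin applied in Tris saline Tween buffer holding calcium plus EGTA and DTT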
# [5] = target: Calmodulin-1 (Homo sapiens) (UniProt P0DP23); assay: calcium-bound CALM1 binders on microarrays, profiling panel, artefact control for SMM control-protein annotation, biochemical, small-molecule microarray, Cy5-labelled CALM1, plus calcium (AID 1112); details: Cy5-CALM1 binding fluorescence, higher = more signal;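 note: score merges spot fluorescence with signal to noise from triplicate slides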
# [6] = small-molecule microarray binders of probe aWnt5a, primary screen, biochemical, biotinylated probe, 635/667 nm fluorescence (AID 1113); details: higher = more signal;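 note: score merges 667 nm fluorescence intensity with signal-to-noise per printed feature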
# [7] = small-molecule microarray binders of probe aShh, primary screen, biochemical, biotinylated probe, 635/667 nm fluorescence (AID 1114); details: higher = more signal;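 note: probe is biotin-labelled aShh protein from a stem cell growth factor screen; measures binding of labelled protein to compounds printed on the slide; score merges feature fluorescence at 667 nm with signal-to-noise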
# [8] = small-molecule microarray binders of probe aNog, primary screen, biochemical, biotinylated probe, 635/667 nm fluorescence (AID 1115); details: higher = more signal;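 note: probe is biotinylated aNog protein used at 0.15 µg/mL for 1 h at 4 C; z-score combines 667 nm fluorescence of each spot with its signal to noise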
# [9] = target: Torsin-1A-interacting protein 1 (Homo sapiens) (UniProt Q5JTV8); assay: LAP1 binders from COS7 cell lysate, primary screen, small-molecule microarray, 635/667 nm fluorescence (AID 1116); details: COS7-hLAP1 lysate binding, 635 nm fluorescence, higher = more signal
# Torsin-1A-interacting protein 1 (Homo sapiens), sequence (Q5JTV8 whole entry, looked up): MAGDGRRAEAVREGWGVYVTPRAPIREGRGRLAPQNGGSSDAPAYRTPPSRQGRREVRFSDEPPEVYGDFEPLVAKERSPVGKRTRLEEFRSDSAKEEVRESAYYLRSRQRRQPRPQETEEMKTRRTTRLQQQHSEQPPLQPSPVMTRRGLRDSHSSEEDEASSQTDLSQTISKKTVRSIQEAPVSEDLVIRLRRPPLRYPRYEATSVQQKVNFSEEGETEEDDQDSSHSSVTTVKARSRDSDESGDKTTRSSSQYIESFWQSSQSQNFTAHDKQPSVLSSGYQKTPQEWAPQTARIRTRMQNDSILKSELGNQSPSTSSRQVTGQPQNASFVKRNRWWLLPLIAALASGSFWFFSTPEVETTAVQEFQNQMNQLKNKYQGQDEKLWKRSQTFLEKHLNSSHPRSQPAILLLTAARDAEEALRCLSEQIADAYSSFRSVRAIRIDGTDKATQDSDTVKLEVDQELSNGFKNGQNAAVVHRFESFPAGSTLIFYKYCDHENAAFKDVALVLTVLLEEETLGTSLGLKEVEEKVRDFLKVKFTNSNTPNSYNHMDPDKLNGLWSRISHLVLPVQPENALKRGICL
# [10] = target: Alpha-bungarotoxin (Bungarus multicinctus) (UniProt P60615); assay: alpha-bungarotoxin binders on microarray, profiling panel, artefact control for SMM control protein annotation, biochemical, small-molecule microarray, Alexa647 label, 635/667 nm fluorescence (AID 1117); details: alpha-BTX-A647 binding fluorescence, higher = more signal
# Alpha-bungarotoxin (Bungarus multicinctus), sequence (P60615 whole entry, looked up): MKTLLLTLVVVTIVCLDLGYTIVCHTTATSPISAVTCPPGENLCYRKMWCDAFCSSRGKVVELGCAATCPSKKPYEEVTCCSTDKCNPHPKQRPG
# [11] = target: Albumin (Bos taurus) (UniProt P02769); assay: bovine serum albumin binders on microarray, profiling panel, artefact control for SMM control protein annotation, biochemical, small-molecule microarray, Alexa647 label, 635/667 nm fluorescence (AID 1118); details: BSA-A647 binding, fluorescence 635 nm, higher = more signal;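 note: score merges 667 nm emission intensity and signal-to-noise per printed compound spot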
# Albumin (Bos taurus), sequence (P02769 whole entry, looked up): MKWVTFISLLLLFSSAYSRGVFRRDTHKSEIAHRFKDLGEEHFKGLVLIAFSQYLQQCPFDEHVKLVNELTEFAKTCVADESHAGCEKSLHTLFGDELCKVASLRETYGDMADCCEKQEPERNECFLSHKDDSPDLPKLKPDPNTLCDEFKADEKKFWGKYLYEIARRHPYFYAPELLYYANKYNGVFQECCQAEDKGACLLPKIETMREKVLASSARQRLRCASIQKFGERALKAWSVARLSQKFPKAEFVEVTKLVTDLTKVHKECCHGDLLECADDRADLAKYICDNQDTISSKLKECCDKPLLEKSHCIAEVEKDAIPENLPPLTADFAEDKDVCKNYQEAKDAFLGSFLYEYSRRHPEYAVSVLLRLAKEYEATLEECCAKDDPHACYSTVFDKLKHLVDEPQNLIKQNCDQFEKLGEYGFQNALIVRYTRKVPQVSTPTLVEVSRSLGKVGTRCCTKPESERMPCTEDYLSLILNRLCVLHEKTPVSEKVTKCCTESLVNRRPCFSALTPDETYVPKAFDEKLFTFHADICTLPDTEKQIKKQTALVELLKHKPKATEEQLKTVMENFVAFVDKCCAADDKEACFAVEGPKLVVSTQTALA
# [12] = small-molecule microarray binders of probe aXIP, primary screen, biochemical, NeuroSMM set, 635/667 nm fluorescence (AID 1119); details: higher = more signal, called active from +8 up or from −8 down;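 note: probe is the protein aXip251-270 applied at 1 µg/mL to compound-printed slides; binding of probe to printed compounds measured as 667 nm fluorescence plus signal to noise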
# [13] = small-molecule binders of probe aNOTCH3, primary screen, biochemical, small-molecule microarray, 635/667 nm fluorescence (AID 1120); details: higher = more signal;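 note: probe is a biotin-tagged antibody raised against NOTCH3 rather than NOTCH3 protein; score merges spot fluorescence near 667 nm with spot signal to noise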
# [14] = small-molecule binders of probe aNOTCH2, primary screen, biochemical, small-molecule microarray, 635/667 nm fluorescence (AID 1121); details: higher = more signal;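 note: score merges feature fluorescence read at 667 nm with its signal to noise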
# [15] = target: Carbonic anhydrase 2 (Homo sapiens) (UniProt P00918); assay: CAII small-molecule binders, profiling panel, biochemical, small-molecule microarray, Alexa647-labelled CAII (AID 1122); details: CAII-A647 binding fluorescence, higher = more signal
# [16] = COS7 lysate on small-molecule microarray, probe aHis, 635 nm (AID 1123); details: COS7 cell lysate, fluorescence, higher = more signal;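 note: z-score combines 667nm fluorescence intensity with signal-to-noise per printed compound spot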
# [17] = compound binding in COS7 lysate, probe aLAP1, primary screen, cell lysate, small-molecule microarray (AID 1124); details: probe aLAP1, fluorescence, higher = more signal;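 note: lysate comes from COS7 cells expressing LAP1 and is applied at 0.3 µg/mL; score merges spot fluorescence near 667 nm with signal-to-noise over triplicate slides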
# [18] = test system: Sam68 (KHDRBS1); assay: Sam68 small-molecule binders, primary screen, biochemical, small-molecule microarray, 635 nm fluorescence (AID 1125); details: small-molecule microarray binding, higher = more signal;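 note: score merges 667 nm channel intensity with signal to noise over triplicate slides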
# [19] = test system: Chordin-like protein 2 (CHRDL2); assay: CHRDL2 small-molecule binders, primary screen, biochemical, small-molecule microarray, 635 nm fluorescence (AID 1126); details: small-molecule microarray binding, fluorescence 635 nm; higher = more signal;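 note: printed compound slides probed with Chrdl2 protein at 4 µg/mL for 1 h at 4 C; score merges 667 nm emission intensity with signal to noise over three replicate slides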
# [20] = target: Concanavalin-A (Canavalia ensiformis) (UniProt P02866); assay: ConA small-molecule binders, primary screen, artefact control for SMM control protein annotation, biochemical, small-molecule microarray, Alexa647 label, 635 nm (AID 1127); details: ConA-A647 binding fluorescence, higher = more signal;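 note: z combines 667 nm emission intensity with signal-to-noise across three replicate slides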
# Concanavalin-A (Canavalia ensiformis), sequence (P02866 whole entry, looked up): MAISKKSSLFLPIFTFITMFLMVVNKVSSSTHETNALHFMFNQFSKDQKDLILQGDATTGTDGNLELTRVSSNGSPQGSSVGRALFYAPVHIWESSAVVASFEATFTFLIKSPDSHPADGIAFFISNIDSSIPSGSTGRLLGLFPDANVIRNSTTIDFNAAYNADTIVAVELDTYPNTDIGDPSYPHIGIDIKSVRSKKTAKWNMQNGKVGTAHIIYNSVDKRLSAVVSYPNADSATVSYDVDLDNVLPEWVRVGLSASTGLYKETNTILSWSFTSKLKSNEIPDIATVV
Compound,composite z-score [1],z-score [2],composite z-score [3],composite z-score [4],composite z-score [5],composite z-score [6],composite z-score [7],composite z-score [8],composite z-score [9],composite z-score [10],composite z-score [11],composite Z-score [12],composite z-score [13],composite z-score [14],composite z-score [15],composite z-score [16],composite z-score [17],composite z-score [18],composite z-score [19],composite z-score [20]
COCCOC(=O)N1C(=O)[C@@]2(c3cc(C#CC4(O)CCCCCC4)ccc31)[C@H](c1ccc(O)cc1)N1[C@H](c3ccccc3)[C@H](c3ccccc3)OC(=O)[C@H]1[C@@H]2C(=O)NC[C@H](O)c1ccccc1,1.05,-1.03,0.951,0.896,0.524,-0.0339,0.14,0.0896,1.6,1.76,0.179,0.534 (inactive),-0.0133,0.0296,0.522,2.46,1.46,1.3,0.97,1.02
C=CCOC(=O)[C@H]1[C@@H]2C(=O)O[C@@H](c3ccccc3)[C@@H](c3ccccc3)N2[C@@H](c2ccc(OCCOC(=O)[C@@H]3C[C@@H]4C(=O)N[C@@H](CCCCNC(C)=O)C(=O)N4[C@@H]3c3ccc(O)cc3)cc2)[C@]12C(=O)Nc1ccc(I)cc12,1.37,-1.14,0.637,0.48,-0.215,-0.0519,0.131,0.381,1.65,1.78,-0.689,1.53 (inactive),0.108,0.0083,0.631,1.69,0.719,1.29,1.01,0.764
COC(=O)[C@@]1(Cc2ccc(F)cc2)[C@H]2c3cc(C(=O)N(C)C)n(Cc4cc(F)cc5c4OCOC5)c3C[C@H]2CN1C(=O)c1ccccc1,1.41,-1.81,0.011,1.68,0.0074,-0.001,0.0856,0.468,0.822,1.04,1.07,-0.199 (inactive),0.24,0.105,0.376,2.97,0.271,1.33,-0.535,1.04
COC(=O)[C@@]1(Cc2ccccc2)[C@H]2c3cc(C(=O)N(C)C)n(CCc4ccc(O)c(OC)c4)c3C[C@H]2CN1C(=O)c1ccccc1,0.351,-0.261,0.38,0.89,-0.136,0.583,1.49,0.974,0.279,0.19,0.374,-0.372 (inactive),0.742,0.401,0.126,0.316,0.638,0.169,0.314,0.151
COCC1=C2[C@@H](CCc3ccccc3)OB(O)C[C@@H]2[C@@H]2C(=O)C=CC(=O)[C@@H]2C1,1.01,-2.08,0.363,1.03,0.344,-0.101,0.0684,0.26,0.236,1.43,0.739,-0.228 (inactive),0.334,-0.12,0.295,0.883,0.481,1.31,0.0197,1.02
O=C1OCC=C[C@H]2OC34C=CCN(Cc5ccccc5)C(=O)[C@H]3N(CCCCCCO)C(=O)[C@@H]4[C@@H]12 (stereo not given in full),-1.08,0.141,-1.19,-0.274,0.466,-0.161,-0.0396,-0.302,2.46,-0.367,0.4,0.604 (inactive),-0.302,-0.162,0.914,0.0976,1.31,-0.398,-0.694,-0.159
CC(=O)c1ccc(C(O)C2C=CC3C(=O)N(c4ccccc4)C(=O)C3N2Nc2ccc(C#N)cc2)cc1 (stereo not given),0.909,-0.0483,0.0172,1.11,0.586,-0.172,0.149,-0.409,0.142,1.33,0.962,0.824 (inactive),0.119,-0.0023,0.759,2.46,-0.1,1.1,-0.624,1.13
COc1ccc([Si](C)(C)[C@@H]2[C@@H](CCn3cc([C@H](O)c4ccccc4)nn3)O[C@]3(C(=O)N(Cc4ccc(N5CCC5=O)cc4)c4ccccc43)[C@H]2C)cc1,-0.222,-2.06,-0.309,-0.185,-0.0351,-0.217,-0.191,0.318,0.0139,-0.0352,0.0006,0.811 (inactive),-0.505,-0.0849,-0.266,0.121,-0.426,-0.323,-0.0871,0.469
OCC1CC(c2ccccc2)=NO1 (stereo not given),-1.07,0.381,0.43,-0.759,-0.445,-0.0084,-0.248,0.21,0.19,-0.0251,-0.558,-0.228 (inactive),-0.185,-0.124,-0.179,-0.53,-0.437,-0.424,0.843,-0.36
C=C(CCCC)/C(=C/C[C@@H](OC(=O)c1ccncc1)c1ccccc1OCCO)c1cnc2ccccc2c1,1.33,-2.77,0.845,0.616,-0.759,0.16,-0.0849,-0.218,1.92,1.35,0.459,-0.869 (inactive),0.28,-0.105,0.719,0.457,0.603,1.3,0.924,1.07
COC(=O)[C@@]1(Cc2ccccc2)[C@H]2c3cc(C(=O)N(C)C)n(CCN4CNCC4=O)c3C[C@H]2CN1C(=O)c1ccccc1,-0.5,0.188,-1.47,2.98,-2.29,0.401,0.0183,1.99,4.42,3.12,0.984,0.0052 (inactive),0.571,0.37,0.826,-0.325,1.26,-0.764,-1.16,-1.42
